The structures appear in SMILES notation.

Experiment [1] concerns Human papillomavirus type 1a protein E7 (residues 44-93). The experiment can be described thus: small molecules binding HPV E7 44-93 – biochemical, small-molecule microarray, residues 44-93, 635 nm fluorescence, primary screen (AID 1108).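 Note: E7 fragment applied at 1 µg/mL in TBST for 1 h at 4 C; score combines spot fluorescence with its signal to noise ratio.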 Particulars: fluorescence 635 nm, higher = more signal.
Experiment [2] in a line: hepatitis C replication reporter changes, two-sided – Huh7 cells, luciferase reporter, HCV replication inhibitor project, primary screen (AID 1109).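 Note: huh7 hepatoma cells harbouring a luciferase neomycin HCV replicon reporter; luciferase luminescence as measure of HCV replicon replication; test concentration not given here.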 Particulars: Huh7 HCV replicon luciferase reporter, 48 h; higher = more signal. A general note: In a reporter assay the amount or activity of a reporter protein is the signal.
Experiment [3] has as its target Left-right determination factor 2 (Homo sapiens) (UniProt O00292). The experiment can be described thus: small molecules binding LEFTY2 protein – biochemical, small-molecule microarray, 635 nm fluorescence scan, primary screen (AID 1110). Particulars: higher = more signal.
For experiment [4], the target named is Calmodulin-1 (Homo sapiens) (UniProt P0DP23). The experiment can be described thus: small molecules binding calmodulin-1 with EGTA – biochemical, small-molecule microarray, Cy5-labelled CALM1, profiling panel (AID 1111).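 Note: labelled calmodulin applied in Tris saline Tween buffer holding calcium plus EGTA and DTT.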 Particulars: Cy5-CALM1 binding fluorescence, higher = more signal.
The target is the same in experiment [5]. The experiment is described as follows: small molecules binding Ca-loaded calmodulin-1 – biochemical, small-molecule microarray, Cy5-labelled CALM1, plus calcium, artefact control for SMM control-protein annotation, profiling panel (AID 1112).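 Note: score merges spot fluorescence with signal to noise from triplicate slides.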 Particulars: Cy5-CALM1 binding fluorescence, higher = more signal.
A short description of experiment [6]: probe aWnt5a binding to arrayed compounds – biochemical, biotinylated probe, 635/667 nm fluorescence, primary screen (AID 1113).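 Note: score merges 667 nm fluorescence intensity with signal-to-noise per printed feature.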 Particulars: small-molecule microarray, higher = more signal.
The nature of experiment [7]: probe aShh binding to arrayed compounds – biochemical, biotinylated probe, 635/667 nm fluorescence, primary screen (AID 1114).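 Note: probe is biotin-labelled aShh protein from a stem cell growth factor screen; measures binding of labelled protein to compounds printed on the slide; score merges feature fluorescence at 667 nm with signal-to-noise.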 Particulars: small-molecule microarray, higher = more signal.
Experiment [8] in a line: probe aNog binding to arrayed compounds – biochemical, biotinylated probe, 635/667 nm fluorescence, primary screen (AID 1115).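 Note: probe is biotinylated aNog protein used at 0.15 µg/mL for 1 h at 4 C; z-score combines 667 nm fluorescence of each spot with its signal to noise.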 Particulars: small-molecule microarray, higher = more signal.
The target of experiment [9] is Torsin-1A-interacting protein 1 (Homo sapiens) (UniProt Q5JTV8). The experiment is described as follows: compound microarray binding of lysate hLAP1 – cell lysate, small-molecule microarray, COS7 lysate, 635/667 nm fluorescence, primary screen (AID 1116). Particulars: 635 nm fluorescence, higher = more signal.
Sequence of Torsin-1A-interacting protein 1 (Homo sapiens) (Q5JTV8 whole entry, looked up): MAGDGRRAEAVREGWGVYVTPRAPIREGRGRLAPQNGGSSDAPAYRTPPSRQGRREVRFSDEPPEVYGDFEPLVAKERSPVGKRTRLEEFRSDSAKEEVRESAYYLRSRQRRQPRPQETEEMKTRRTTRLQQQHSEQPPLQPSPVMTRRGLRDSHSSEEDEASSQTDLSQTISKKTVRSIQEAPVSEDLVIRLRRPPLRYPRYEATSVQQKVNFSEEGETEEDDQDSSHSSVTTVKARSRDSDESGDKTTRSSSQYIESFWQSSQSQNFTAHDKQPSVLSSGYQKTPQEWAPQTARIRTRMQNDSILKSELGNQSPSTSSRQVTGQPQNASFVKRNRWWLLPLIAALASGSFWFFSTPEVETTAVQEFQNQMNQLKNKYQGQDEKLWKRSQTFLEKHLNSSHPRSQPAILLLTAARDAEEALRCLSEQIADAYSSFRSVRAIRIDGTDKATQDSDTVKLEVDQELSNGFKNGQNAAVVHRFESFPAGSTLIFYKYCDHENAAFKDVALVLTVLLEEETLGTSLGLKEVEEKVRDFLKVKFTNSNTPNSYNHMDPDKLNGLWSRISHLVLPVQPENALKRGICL
Experiment [10] has as its target Alpha-bungarotoxin (Bungarus multicinctus) (UniProt P60615). The experiment is described as follows: compounds binding labelled alpha-BTX control protein – biochemical, small-molecule microarray, Alexa647 label, 635/667 nm fluorescence, artefact control for SMM control protein annotation, profiling panel (AID 1117). Particulars: alpha-BTX-A647 binding fluorescence, higher = more signal.

Sequence of Alpha-bungarotoxin (Bungarus multicinctus) (P60615 whole entry, looked up): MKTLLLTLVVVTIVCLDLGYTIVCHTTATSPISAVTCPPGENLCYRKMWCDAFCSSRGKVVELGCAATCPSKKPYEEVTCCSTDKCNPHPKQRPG
Sequence of Left-right determination factor 2 (Homo sapiens) (O00292 whole entry, looked up): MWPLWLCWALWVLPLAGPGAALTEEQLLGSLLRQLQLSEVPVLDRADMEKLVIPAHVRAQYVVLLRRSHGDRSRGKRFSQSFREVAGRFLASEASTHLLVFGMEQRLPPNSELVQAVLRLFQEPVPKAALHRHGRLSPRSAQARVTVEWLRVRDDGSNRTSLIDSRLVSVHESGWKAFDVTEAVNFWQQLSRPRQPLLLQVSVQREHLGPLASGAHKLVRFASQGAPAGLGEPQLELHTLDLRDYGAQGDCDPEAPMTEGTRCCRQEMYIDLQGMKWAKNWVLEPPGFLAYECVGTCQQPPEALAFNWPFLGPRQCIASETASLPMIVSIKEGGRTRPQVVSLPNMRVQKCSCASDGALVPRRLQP

For `COc1ccccc1CN1C(=O)c2ccccc2[C@](Cc2ccccc2I)(C(=O)NCCCN(C)C)[C@@H]1c1ccc(CO)cc1`, the composite z-score in experiment [1] was 1.35; in experiment [3], -0.371; in experiment [4] it was -0.167; in [5] it was -0.272; in experiment [6], 0.134; in experiment [7] it was 0.215. For the same compound, the composite z-score in [8] turned out to be 1.44; in experiment [9] it was 0.549; in experiment [10], 0.812. Also, the z-score in experiment [2] was -3.5.

For the compound `C[N+](C)(C)CCCCCCNC(=O)[C@@H]1C[C@@H]2C(=O)N[C@@H](Cc3ccccc3)C(=O)N2[C@@H]1c1ccc(O)cc1`, the composite z-score in experiment [1] was 1.32; in [3], 1.27; in experiment [4], -0.193; in [5], -0.927; in experiment [6], -0.0236; in experiment [7], -0.156. The composite z-score turned out to be 0.0498 in experiment [8], 1.41 in experiment [9] and 1.54 in experiment [10]. The compound also displayed a z-score in [2] of 0.389.

`COc1cccc(C[C@H]2C[C@@H](CO[Si](C(C)C)(C(C)C)C(C)C)N3C(=O)[C@@]4(C(C)=O)O[C@@]23[C@@H]2C(=O)N(C)C(=O)[C@@H]24)c1`: the composite z-score was 1.04 in experiment [1]; 0.901 in [3]; 0.05 in experiment [4]; -0.587 in [5]; -0.0364 in experiment [6]; 0.131 in experiment [7]. The composite z-score in experiment [8] is 0.0974; in experiment [9] it was 0.272; in experiment [10], -0.378. In addition, in [2], the z-score is -2.81.

In the case of `CCOC(=O)C[C@H]1[C@H](OC(=O)c2ccc(-c3ccccc3)cc2)[C@@H](NC(=O)CC(C)C)c2cc(OCCCO)ccc2N1C(=O)Cc1ccc(OC)cc1`, the composite z-score was 0.157 in experiment [1]; 0.141 in experiment [3]; 1.05 in experiment [4]; 0.335 in experiment [5]; -0.0523 in experiment [6]; -0.2 in experiment [7]. In addition, the composite z-score is -0.126 in experiment [8], 0.418 in experiment [9] and 0.446 in experiment [10]. The compound also registered a z-score in experiment [2] of -1.84.

In the case of `CCCC[C@@H]1C[C@H]1[C@@H](NC(=O)c1ccc(C(F)(F)F)cc1)c1ccc(C(=O)OC)cc1`, the composite z-score in [1] amounted to 0.733; in experiment [3] it was 0.497; in experiment [4] it was 0.995; in [5], 0.271; in experiment [6] it was 0.869; in experiment [7], 2.11. Also, the composite z-score came out at 0.238 in experiment [8], 1.27 in experiment [9] and 1.48 in [10]. This compound also had a z-score in experiment [2] of -1.33.

`COCCCNC(=O)[C@@H]1c2ccccc2C(=O)N(C2CCCCC2)[C@H]1c1ccc(CO)cc1`: the composite z-score was -0.093 in experiment [1]; -1.22 in [3]; -0.28 in experiment [4]; 0.716 in experiment [5]; -0.124 in [6]; -0.0769 in [7]. The results for the composite z-score in experiment [8], in experiment [9] and in experiment [10] were -0.0633, 1.25 and -1.08, respectively. In experiment [2], this compound showed a z-score of -1.27.

On to `CCCC=C(CCC)[C@@H](NS(=O)(=O)c1ccc(Cl)cc1)c1ccccc1`, for which the composite z-score was -0.201 in experiment [1]; -1.34 in [3]; 0.451 in [4]; 0.781 in experiment [5]; 0.954 in experiment [6]; 0.508 in experiment [7]. Further, the results for the composite z-score in experiment [8], in experiment [9] and in [10] were 1.07, -1.24 and 0.64, respectively. This compound also displayed a z-score in experiment [2] of -0.777.

As to `C=CCC(OC(C)=O)[C@@H]1[C@@H](N(Cc2ccc(-c3cccc(C(F)(F)F)c3)o2)C(=O)Cc2ccc(F)cc2)c2cc(OCCCO)ccc2N1C(=O)c1ccc2ccccc2c1` (stereo not given in full), the composite z-score is -1.18 in experiment [1]; -0.72 in [3]; -0.681 in [4]; -0.214 in experiment [5]; -0.0548 in experiment [6]; -0.221 in experiment [7]. Moreover, the composite z-score was -0.624 in experiment [8], 0.0175 in experiment [9] and -0.318 in [10]. Further, the z-score in experiment [2] was -0.735.

For `O=C1O[C@H](c2ccccc2)[C@H](c2ccccc2)N2[C@H]1[C@@H](C(=O)N1CCN(c3ncccn3)CC1)[C@]1(C(=O)Nc3ccccc31)[C@H]2c1ccc(O)cc1`, the composite z-score in experiment [1] is 1.43; in experiment [3], -0.412; in experiment [4], 1.28; in experiment [5], 0.618; in experiment [6], -0.0643; in experiment [7], -0.119. The composite z-score in experiment [8] is 0.265; in experiment [9], -0.15; in experiment [10], 0.593. This compound also yielded a z-score in [2] of -1.9.

Regarding `C[C@@H](OCc1ccccc1)C1NC(=O)[C@@]23C(=O)N[C@@H](Cc4ccccc4)C2[C@H](C)[C@@]2(C)O[C@H]2C3/C=C/C/C=C\CNC(=O)[C@H](Cc2ccccc2)NC1=O` (stereo not given in full), the composite z-score in experiment [1] is -0.677; in [3], 0.226; in experiment [4], -0.629; in [5], -1.15; in experiment [6] it was -0.035; in experiment [7], -0.304. Moreover, the results for the composite z-score in experiment [8], in [9] and in [10] were -0.289, 0.252 and -0.753, respectively. This compound also returned a z-score in experiment [2] of -0.963.

Turning to `C#CCN=C(N)N`, the composite z-score in experiment [1] is 0.69; in experiment [3] it was 1.11; in experiment [4], -0.617; in [5] it was -0.736; in experiment [6] it was -0.131; in experiment [7], -0.0813. Also, the values for the composite z-score in [8], in [9] and in experiment [10] were -0.226, 0.622 and 0.0757, respectively. The compound also had a z-score in [2] of -0.613.

As for `COC(=O)C1=CC(CCCO)=CC(C2CC2)N(Cc2cccc(OC(F)(F)F)c2)C=C1C(=O)OC` (stereo not given), the composite z-score in experiment [1] is 1.43; in experiment [3], -0.724; in [4] it was 0.302; in experiment [5], 0.364; in [6], 0.0077; in [7], -0.0035. The figures for the composite z-score in experiment [8], in experiment [9] and in [10] were 0.374, -0.302 and 0.0939, respectively. Moreover, the z-score in experiment [2] was -1.46.

In the case of `NCCCC[C@@H]1NC(=O)[C@H]2C[C@@H](C(=O)NCc3ccc(F)cc3)[C@@H](c3cccc(OCCO)c3)N2C1=O`, the composite z-score is 1.43 in experiment [1]; 1.13 in experiment [3]; 0.986 in experiment [4]; -0.75 in [5]; 0.0077 in experiment [6]; -0.0119 in [7]. Moreover, the values for the composite z-score in [8], in experiment [9] and in [10] were 0.127, 1.92 and 0.538, respectively. In experiment [2], this compound registered a z-score of -2.1.

Consider `CCCC[C@H]1OB(O)C[C@H]2C1=C(COC)C[C@H]1C(=O)C=CC(=O)[C@H]12`, for which the composite z-score in experiment [1] is 0.275; in experiment [3], 0.594; in [4], -0.321; in experiment [5], -0.728; in [6], -0.101; in [7] it was 0.0062. Also, the results for the composite z-score in [8], in experiment [9] and in experiment [10] were -0.0344, -0.22 and 0.567, respectively. In experiment [2], this compound had a z-score of -1.33.

On to `CC(C)=CCN(C(=O)C#Cc1ccccc1)[C@H](CO)c1ccccc1`, for which the composite z-score in [1] was 1.16; in experiment [3], 0.379; in experiment [4], -0.557; in experiment [5], -0.56; in [6], -0.0346; in [7], -0.16. For the same compound, the composite z-score in experiment [8] is -0.302; in experiment [9], 0.58; in [10], 0.14. This compound came in with a z-score in experiment [2] of -4.92.

As for `C=CCOC(=O)[C@H]1[C@@H]2C(=O)O[C@@H](c3ccccc3)[C@@H](c3ccccc3)N2[C@@H](c2ccc(OCCOC(=O)[C@H]3C[C@H]4C(=O)NCC(=O)N4[C@H]3c3ccc(O)cc3)cc2)[C@]12C(=O)Nc1ccc(I)cc12`, the composite z-score is 0.429 in experiment [1]; 0.788 in [3]; 0.275 in [4]; 0.295 in experiment [5]; -0.1 in experiment [6]; -0.367 in experiment [7]. Moreover, the composite z-score in experiment [8] was -0.158; in experiment [9], 0.365; in experiment [10] it was -0.303. Besides, the z-score in [2] was -1.58.

As to `CCN(CC)c1ccc(N2CC=CC34O[C@@H]5C=CCOC(=O)[C@@H]5[C@H]3C(=O)N(CCCO)[C@@H]4C2=O)cc1` (stereo not given in full), the composite z-score in [1] was 0.295; in experiment [3] it was -0.934; in experiment [4] it was -1; in [5] it was 0.319; in experiment [6] it was -0.124; in [7], 0.258. Besides, the composite z-score was 0.223 in experiment [8], 0.0016 in experiment [9] and -1.57 in experiment [10]. This compound gave a z-score in experiment [2] of -0.427.

The record behind these values is PubChem BioAssay.
